Measurements published in PubChem BioAssay (Tox21).
Results filed as inconclusive are left out. Calls of active or inactive are those of the source. Unless noted, the call rests on the fitted dose curve; in most records, active means well fitted curve in the direction sought with a large enough effect in the repeat runs; inconclusive means weak or mixed curves; inactive means no such curve, though single readings can be large; an effect the other way counts as inactive or inconclusive.

Tests used:
[1] = target: Retinoic acid receptor RXR-alpha (Homo sapiens) (UniProt P19793); test: qHTS assay to identify small molecule agonists of the RXR signaling pathway (AID 1159527; calls by dose curve; further: nearly all actives have a fitted effect of over 35% in size)
Summary of the method: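 Agonist-mode beta-lactamase reporter assay: HEK 293T RXR-alpha-UAS-bla cells treated 16 hr at 37 C with compounds, 9-cis retinoic acid as positive control. LiveBLAzer FRET substrate, 405 nm excitation, 460/530 nm emission.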

[2] = qHTS assay to identify small molecule antagonists of the retinoid acid receptor (RAR) signaling pathway - cell viability counter screen (AID 1159551); further: nearly all actives have a fitted effect of over 35% in size
Summary of the method: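 ATP-based viability, C3RL4 cells, 6 h at 37 C with 1 uM final retinol co-added after compound; luminescence read 30 min post CellTiter-Glo, RT.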

[3] = qHTS assay to identify small molecule antagonists of the estrogen related receptor (ERR) signaling pathway from Tox21 library - cell viability counter screen (AID 1224834); further: nearly all actives have a fitted effect of over 30% in size
Summary of the method: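 Compounds in DMSO were pinned onto ERR cells that had been incubated for 6 h, and the plates were held at 37 C for 17.5 h. CellTiter-Fluor reagent was then added and fluorescence was measured after 30 min.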

[4] = target: Luciferin 4-monooxygenase (Photinus pyralis) (UniProt P08659); test: qHTS assay to identify small molecule inhibitors of firefly luciferase (AID 1224835); further: series mostly up to about 120 µM; nearly all actives have a fitted effect of over 25% in size
Summary of the method: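 Biochemical qHTS: compounds run as interplate titrations against purified firefly enzyme, with D-luciferin and ATP each at its KM concentration. Light output recorded by CCD imaging.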

[5] = qHTS assay to identify small molecule agonists of the constitutive androstane receptor (CAR) signaling pathway - cell viability counter screen (AID 1224836); further: series mostly up to about 92 µM; nearly all actives have a fitted effect of over 45% in size
Summary of the method: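 Cell viability multiplexed with the CAR agonist screen: CellTiter-Fluor fluorescence after 23 hr at 37 C. HepG2-CYP2B6-hCAR cells got compounds at 15 concentrations with PK11195 at 0.75 uM final.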

[6] = qHTS assay to identify small molecule antagonists of the constitutive androstane receptor (CAR) signaling pathway - cell viability counter screen (AID 1224837); further: series mostly up to about 92 µM; nearly all actives have a fitted effect of over 45% in size
Summary of the method: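 Cells are seeded, rested 4 hr at 37 C/5% CO2, dosed with compound (15-point series) and 50 nM CITCO, incubated a further 23 hr, and then CellTiter-Fluor reagent is added before fluorescence is read. The line is HepG2 with stable hCAR and CYP2B6-2.2kb.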

[7] = target: Nuclear receptor subfamily 1 group I member 3 (Homo sapiens) (UniProt Q14994); test: qHTS assay to identify small molecule antagonists of the constitutive androstane receptor (CAR) signaling pathway (AID 1224838);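 further: HepG2 cells stably expressing hCAR with CYP2B6 luciferase reporter stimulated by CITCO; nearly all actives have a fitted effect of over 40% in size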
Summary of the method: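 Luminescence from a CYP2B6-2.2kb promoter reporter in hCAR-expressing HepG2 cells reflects CAR signaling. Cells received compounds at 15 concentrations and 50 nM CITCO (final), then incubated 24 h at 37 C/5% CO2.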

[8] = target: Nuclear receptor subfamily 1 group I member 3 (Homo sapiens) (UniProt Q14994); test: qHTS assay to identify small molecule agonists of the constitutive androstane receptor (CAR) signaling pathway (AID 1224839);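 further: HepG2 cells stably carrying human CAR and a CYP2B6 luciferase reporter; series mostly up to about 92 µM; nearly all actives have a fitted effect of over 15% in size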
Summary of the method: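 Luminescent ONE-Glo read-out after 24 hr, 37 C exposure of double-stable HepG2-CYP2B6-hCAR reporter cells to a 15-point compound series, in the presence of 0.75 uM PK11195 (final).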

[9] = qHTS assay to identify small molecule antagonists of the estrogen related receptor signaling pathway with the pleiotropic PPARgamma coactivator (PGC) from Tox21 10K library - cell viability counter screen (AID 1224840; active means well fitted cell-killing curve with a large enough effect in the repeat runs, not every such curve was filed as active; further: nearly all actives have a fitted effect of over 40% in size)
Summary of the method: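 Cell viability is measured by CellTiter-Fluor fluorescence in PGC/ERR cells that receive compounds after a 6-hour attachment period and are then incubated 17.5 hours at 37 C.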

[10] = qHTS assay to identify small molecule antagonists of the estrogen related receptor signaling pathway with the pleiotropic PPARgamma coactivator (PGC) from Tox21 10K library (AID 1224841; call rule not given here; further: series mostly up to about 92 µM; actives are mostly falling curves and most rising ones were filed inactive; nearly all actives have a fitted effect of over 50% in size)
Summary of the method: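 Cells stably carrying the PGC/ERR reporter, seeded at 2,000 per well, received pin-transferred compounds 6 h post-plating. Exposure lasted 18 h at 37 C. Signal: One-Glo luminescence.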

[11] = qHTS assay to identify small molecule agonists of the estrogen related receptor signaling pathway with the pleiotropic PPARgamma coactivator (PGC) from Tox21 10K library (AID 1224842); further: nearly all actives have a fitted effect of over 15% in size
Summary of the method: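 PGC/ERR reporter cell line, 2,000 cells per well, incubated 6 h at 37 C before 23 nL compound in DMSO was added. After 18 h at 37 C, One-Glo luminescence read following 30 min at room temperature.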

[12] = qHTS assay to identify small molecule antagonists of the retinoic acid receptor (RAR) signaling pathway (AID 1159552; further: nearly all actives have a fitted effect of over 50% in size)
Summary of the method: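 Luminescent RARE reporter read-out in C3RL4 cells: 6 hr co-treatment at 37 C of test compounds with retinol at 1 uM final. Cells plated overnight beforehand; luciferase reagent incubated 30 min at room temperature before reading.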

[13] = qHTS assay to identify small molecule agonists of the retinoic acid receptor (RAR) signaling pathway (AID 1159553)
Summary of the method: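 Quantitative high-throughput format: the Tox21 10K library was tested on C3RL4 RARE-luciferase cells for 6 hr at 37 C and 5% CO2, with luminescence measured after a 30 min room-temperature reagent step.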

[14] = qHTS assay to identify small molecule agonists of the RXR signaling pathway - cell viability counter screen (AID 1159529); further: series mostly up to about 77 µM; nearly all actives have a fitted effect of over 50% in size
Summary of the method: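 CellTiter-Glo luminescence gave viability in the wells also read for beta-lactamase. Cells (RXR-alpha-UAS-bla HEK 293T, 2% charcoal-stripped FBS medium) had 5 hr plating, then 16 hr compound exposure at 37 C; tetraoctyl ammonium bromide served as positive control.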

[15] = qHTS assay to identify small molecule antagonists of the estrogen related receptor (ERR) signaling pathway - cell viability counter screen (AID 1224818);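 further: series mostly up to about 46 µM; viability measured after 17.5 h of compound exposure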
Summary of the method: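 Quantitative high-throughput viability counter screen in ERR cells. Compounds (DMSO) incubated 17.5 h at 37 C; read-out was CellTiter-Fluor fluorescence.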

[16] = qHTS assay to identify small molecule antagonists of the estrogen related receptor signaling pathway with the pleiotropic PPARgamma coactivator (PGC) cell viability counter screen (AID 1224822; further: series mostly up to about 46 µM)
Summary of the method: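 Cytotoxicity in the PGC/ERR cell line is assessed with CellTiter-Fluor, read as fluorescence intensity 30 min after reagent addition, following 17.5 h compound treatment at 37 C.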

Measured: Potency

Chain of Luciferin 4-monooxygenase (Photinus pyralis) (P08659 whole entry, looked up): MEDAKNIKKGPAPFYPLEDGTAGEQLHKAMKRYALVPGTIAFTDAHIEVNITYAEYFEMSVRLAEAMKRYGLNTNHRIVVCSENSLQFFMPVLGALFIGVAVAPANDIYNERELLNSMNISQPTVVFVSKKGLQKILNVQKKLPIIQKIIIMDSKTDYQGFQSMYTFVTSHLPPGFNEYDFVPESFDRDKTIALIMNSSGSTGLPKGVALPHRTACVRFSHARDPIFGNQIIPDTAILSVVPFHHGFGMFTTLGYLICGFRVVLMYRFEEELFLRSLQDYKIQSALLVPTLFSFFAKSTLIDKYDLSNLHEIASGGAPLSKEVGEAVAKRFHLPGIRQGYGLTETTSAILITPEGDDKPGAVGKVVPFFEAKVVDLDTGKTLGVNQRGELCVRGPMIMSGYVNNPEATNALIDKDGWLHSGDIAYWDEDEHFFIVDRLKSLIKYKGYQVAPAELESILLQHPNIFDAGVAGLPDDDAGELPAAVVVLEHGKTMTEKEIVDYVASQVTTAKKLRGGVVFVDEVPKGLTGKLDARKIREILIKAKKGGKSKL
Chain of Nuclear receptor subfamily 1 group I member 3 (Homo sapiens) (Q14994 whole entry, looked up): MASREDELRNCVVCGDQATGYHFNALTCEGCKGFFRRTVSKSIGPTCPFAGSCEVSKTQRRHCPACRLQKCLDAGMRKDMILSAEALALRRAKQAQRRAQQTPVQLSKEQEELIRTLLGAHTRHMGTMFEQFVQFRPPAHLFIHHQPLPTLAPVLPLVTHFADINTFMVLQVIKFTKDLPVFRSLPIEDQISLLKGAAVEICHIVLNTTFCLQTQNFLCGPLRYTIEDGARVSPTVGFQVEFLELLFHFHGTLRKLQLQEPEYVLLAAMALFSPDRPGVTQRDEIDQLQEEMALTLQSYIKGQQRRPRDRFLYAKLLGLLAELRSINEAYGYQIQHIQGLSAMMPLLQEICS
Chain of Retinoic acid receptor RXR-alpha (Homo sapiens) (P19793 whole entry, looked up): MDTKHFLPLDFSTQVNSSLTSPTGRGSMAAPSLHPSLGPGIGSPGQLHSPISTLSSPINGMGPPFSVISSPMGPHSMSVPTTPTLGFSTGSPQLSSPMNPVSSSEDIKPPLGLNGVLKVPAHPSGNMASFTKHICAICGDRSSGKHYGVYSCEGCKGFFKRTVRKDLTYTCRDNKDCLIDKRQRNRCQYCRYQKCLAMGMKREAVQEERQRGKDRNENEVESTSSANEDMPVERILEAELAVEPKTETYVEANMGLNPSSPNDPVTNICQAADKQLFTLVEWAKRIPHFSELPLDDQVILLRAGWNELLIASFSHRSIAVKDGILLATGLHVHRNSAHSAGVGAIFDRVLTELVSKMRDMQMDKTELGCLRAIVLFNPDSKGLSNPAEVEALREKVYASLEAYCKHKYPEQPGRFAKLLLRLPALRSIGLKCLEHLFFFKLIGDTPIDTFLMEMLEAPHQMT

CCCCN(CCO)CCO
not listed: [12] | [13] | [14] | [15] | [16]
inactive: all other assays above

CC1=CC(=O)CCC1
not listed: [10] | [11] | [14] | [15] | [16]
inactive: all other assays above

O=c1[nH]c2ccccc2c(=O)n1CCCl
not listed: [2] | [12] | [13] | [14] | [15] | [16]
inactive: all other assays above

CCCCc1ccc2cccc(S(=O)(=O)O)c2c1
not listed: [2] | [14] | [15] | [16]
inactive: all other assays above

OCCCCCCO
not listed: [10] | [11] | [14] | [15] | [16]
inactive: all other assays above

CCCOc1ccccc1-c1nc2n[nH]nc2c(=O)[nH]1
not listed: [1] | [5] | [10] | [11]
inactive: all other assays above

C(=C(c1ccccc1)c1ccccc1)c1ccccc1
not listed: [8] | [10] | [11] | [14] | [15] | [16]
inactive: all other assays above

N#CCc1ccccc1[N+](=O)[O-]
not listed: [10] | [11] | [14] | [15] | [16]
inactive: all other assays above

C=CC(=O)OCCCCCC
inactive: [1] | [2] | [3] | [4] | [5] | [6] | [9]

CCC(C)OC(=O)N1CCCCC1CCO (stereo unspecified)
not listed: [1] | [11] | [15] | [16]
inactive: all other assays above

O=C(O)/C=C/c1ccc(Cn2ccnc2)cc1
inactive: [1] | [2] | [3] | [4] | [5] | [6] | [9]

COC(=O)c1ccc(C(=O)OC)c(C(=O)OC)c1
not listed: [4] | [14] | [15] | [16]
inactive: all other assays above
